# Measured values: PubChem BioAssay (NCI)
# The panel holds about 83,000 compounds, 20% with a hit somewhere; the sample as a whole holds those more often.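 Negative percent growth values reflect cell death: -40 means 40% of the cells present at the start died, and -100 means all died.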 Values without a mark were called inactive. The source made the active and inactive calls. How the source made its calls: active means growth percent below 10; inactive means the rest.
# What was measured:
# Test in all cases: NCI-60 one-dose screen, 48 h (100 = growth as untreated, 0 = no growth, -100 = all killed)
# Details in all cases: 10 µM unless noted
# [1] = system: SR leukemia
# [2] = system: RPMI-8226 leukemia
# [3] = system: OVCAR-8 ovarian
# [4] = system: OVCAR-5 ovarian
# [5] = system: OVCAR-4 ovarian
# [6] = system: SK-OV-3 ovarian
# [7] = system: IGROV1 ovarian
# [8] = system: OVCAR-3 ovarian
# [9] = system: HS 578T breast
# [10] = system: NCI/ADR-RES ovarian
Structure (SMILES),growth [1],growth [2],growth [3],growth [4],growth [5],growth [6],growth [7],growth [8],growth [9],growth [10]
COc1ccc(Nc2ncc(I)c(NCCCNC(=O)C3CCC3)n2)cc1,0.641% (active),11.4%,19.3%,3.96% (active),42.2%,-3.33% (active),-20.8% (active),-40.4% (active),17.1%,22.2%
COc1ccc(CNc2ccc3nc(NC(=O)CN4CCCCCC4)sc3c2)cc1,93.5%,55.6%,87.8%,95.5%,62.3%,103%,107%,101%,115%,82.9%
COc1cccc(-c2cn3nc(-c4cn(C)c5ccccc45)sc3n2)c1,24.9%,97%,101%,91.4%,93.6%,93.6%,92.8%,99.2%,85.7%,94.3%
COc1ccc(N=C2NN=C(c3c[nH]c4ccccc34)CS2)cc1OC,93.6%,17%,71.7%,74.6%,69.2%,67.7%,-32.4% (active),-9.06% (active),52.8%,17.7%
COc1ccc(-c2nc(SCC(=O)Nc3nc4ccc(C)cc4s3)[nH]c(=O)c2C#N)cc1OC,75.2%,110%,101%,111%,105%,74.2%,95.9%,112%,87.4%,98.3%
O=C(/C=C/c1ccccc1)c1cccc2ccccc12,8.29% (active),6.78% (active),19.9%,103%,41.3%,62.2%,47.3%,22.4%,32.1%,24.9%
Nc1c(C(=O)Nc2cccc3ncccc23)sc2nc3c(cc12)CN(Cc1ccccc1)CC3,33.9%,58.4%,83%,88.8%,71.5%,78.4%,72.6%,80.1%,76.9%,87.9%
COc1cc2ncnc(Nc3ccc(F)c(Cl)c3)c2cc1OCC(=O)N1CCOCC1,89.3%,91%,87.2%,74.1%,82.7%,17.4%,45.6%,79.7%,96.7%,81.9%
c1ccc(-c2ccc3c(c2)C2(CCNCC2)CN3)cc1,96%,97.5%,99.2%,98.1%,91.5%,79.4%,73%,86.2%,93.6%,94.3%
COCCn1cc(-c2nc(-c3cn(CCOC)c4ncccc34)cs2)c2cc(F)ccc21,35.3%,61.3%,62.4%,38.8%,25.4%,76.8%,30.1%,17.6%,70.8%,63.8%
C#COc1cccc(Nc2ncnc3cc(NC(=O)[C@H](C)Cl)ccc23)c1,92.6% [6.25 µM],100% [6.25 µM],9.3% [6.25 µM] (active),25% [6.25 µM],56.6% [6.25 µM],3.8% [6.25 µM] (active),9.75% [6.25 µM] (active),7.9% [6.25 µM] (active),24.8% [6.25 µM],14.8% [6.25 µM]
Cn1c2ccccc2c2c3c(c4c5cc(Br)ccc5n(C)c4c21)C(=O)N(O)C3=O,18.6%,10.8%,24.8%,92.6%,53.7%,3.4% (active),21.5%,6.42% (active),61.9%,6.86% (active)
Oc1c(CN2CCC(N3CCOCC3)CC2)cc(Cc2cc(CN3CCC(N4CCOCC4)CC3)c(O)c3ncccc23)c2cccnc12,20%,34.8%,19.6%,47.3%,15.4%,0.924% (active),25%,19.6%,58.9%,40.7%
